Compounds without any hit were thinned out: in the full panel of roughly 83,000, 20% have a hit.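 Negative percent growth values reflect cell death: -40 means 40% of the cells present at the start died, and -100 means all died.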 Unmarked numbers belong to inactive results. The source made the active and inactive calls. Rule for the calls: active = growth percent below 10; inactive = the rest.
How the values were obtained:
Assay in all cases: NCI-60 one-dose screen, 48 h (100 = growth as untreated, 0 = no growth, -100 = all killed)
Conditions in all cases: 10 µM unless noted
MOLT-4 leukemia = system: MOLT-4 leukemia
SR leukemia = system: SR leukemia
RPMI-8226 leukemia = system: RPMI-8226 leukemia
OVCAR-8 ovarian = system: OVCAR-8 ovarian
OVCAR-5 ovarian = system: OVCAR-5 ovarian
OVCAR-4 ovarian = system: OVCAR-4 ovarian
SK-OV-3 ovarian = system: SK-OV-3 ovarian
IGROV1 ovarian = system: IGROV1 ovarian
OVCAR-3 ovarian = system: OVCAR-3 ovarian
HS 578T breast = system: HS 578T breast
T-47D breast = system: T-47D breast
BT-549 breast = system: BT-549 breast
MDA-MB-435 melanoma = system: MDA-MB-435 melanoma
SW-620 colon = system: SW-620 colon
MCF7 breast = system: MCF7 breast
HCT-116 colon = system: HCT-116 colon
KM12 colon = system: KM12 colon
NCI/ADR-RES ovarian = system: NCI/ADR-RES ovarian
HCC-2998 colon = system: HCC-2998 colon

SMILES	growth (MOLT-4 leukemia)	growth (SR leukemia)	growth (RPMI-8226 leukemia)	growth (OVCAR-8 ovarian)	growth (OVCAR-5 ovarian)	growth (OVCAR-4 ovarian)	growth (SK-OV-3 ovarian)	growth (IGROV1 ovarian)	growth (OVCAR-3 ovarian)	growth (HS 578T breast) [%]	growth (T-47D breast)	growth (BT-549 breast)	growth (MDA-MB-435 melanoma)	growth (SW-620 colon)	growth (MCF7 breast)	growth (HCT-116 colon)	growth (KM12 colon)	growth (NCI/ADR-RES ovarian)	growth (HCC-2998 colon)
COc1ccc(/C=C\c2cc(OC)c(OC)c(OC)c2)cc1OCC(=O)Nc1nc2ccc(OC(F)(F)F)cc2s1	13.2%	31.5%	22.8%	43.2%	112%	64.4%	48.4%	30.3%	-30.7% (active)	12.5	22.4%	58.7%	-30.2% (active)	25.1%	24.3%	19.5%	19.2%		
CC(=O)O[C@H](C[C@H](C(C)C)N(C)C(=O)[C@@H](NC(=O)[C@H]1CCCN1C)C(C)C)c1nc(C(=O)N[C@@H](Cc2ccccc2)C[C@H](C)C(=O)O)c(C)s1	18.9%	8.27% (active)	19.8%	17.9%	36.1%	48.2%	6.85% (active)	30.2%	-22.9% (active)	23.8	50.6%	-22.7% (active)	-5.47% (active)	25.1%			8.49% (active)		
COC(=O)[C@@]1(O)C[C@H]2O[C@]1(C)n1c3ccccc3c3c4c(c5c6ccccc6n2c5c31)C(=O)NC4	-31% (active)	-18.3% (active)	-39.6% (active)	-43.6% (active)	-11.6% (active)	-51% (active)	-33.8% (active)	-30.4% (active)	-19.2% (active)		-37.4% (active)	-73.9% (active)	-90.2% (active)	-19.7% (active)	-40.7% (active)	-4.08% (active)	-13.9% (active)	-40.2% (active)	-53.4% (active)
Cn1cc(C2=C(c3cn(C4CCN(Cc5ccccn5)CC4)c4ccccc34)C(=O)NC2=O)c2ccccc21	85.7%	7.89% (active)	107%	78.8%	31.2%	76.8%	83.5%	33.9%	90.3%		54.5%	78.3%	47.6%	47.8%	76.1%	38.2%	57.2%	84.4%	31.4%
NC(CCl)CCl	105%	108%	99.3%	100%	107%	102%	-100% (active)	110%	100%		-100% (active)	107%	89.2%	102%	96.5%	107%	99.5%	105%	101%
CC12CC(=O)C3(SC#N)C(CCC4=CC(=O)CCC43C)C1CCC2=O (stereo not drawn)	22.2%	86.1%	77.5%	89.6%	103%	73.8%	109%	99.2%	42.1%		32.8%	90.7%	70.9%	40.6%	57.7%	39.7%	102%		105%
C[C@@H]1CCC2[C@@H](C)[C@H](OC(=O)CCC(=O)NCCNC(=O)Cc3cc(=O)oc4cc(N(C)C)ccc34)O[C@@H]3O[C@]4(C)CC[C@@H]1C23OO4 (stereo partly drawn)	31.3%	-16.8% (active)	15.1%	23.8%	49%	49.1%	92.3%	55%	37.7%	49.5	41%		19.2%	25.3%	35.9%	10.1%	22.2%		50.2%
CCC1CN1CCCCN1CC1CC (stereo not drawn)	108%	104%	102%	101%	102%	102%	110%	102%	107%		92.1%	103%	93.7%	105%	99.8%	98.7%	106%	103%	100%
N#CCCNc1ccccc1	79.3%	77.1%	95.2%	114%	104%	105%	121%	119%	106%		111%	108%	98.9%	103%	103%	108%	113%	108%	106%
COC[C@@H]1C[C@@]2(C)[C@@H](CC[C@@H]3[C@@H]2CC[C@@]2(C)[C@H]3CC[C@]2(C)O)CC1=O	90.4%	83.7%	84.5%	95.8%	97.9%	101%	98.7%	98.9%	106%		88.2%	89.1%	108%	110%	92.7%	96%	101%	101%	94.9%
CCCCCC1(CCBr)C(=O)NC(=O)NC1=O	104%	94.7%	97.5%	97.3%	96.6%	111%	99.1%	112%	104%		106%	90.5%		101%	97.5%	106%	109%	121%	115%
C/C(CC(C)(C)N1CC1)=N\NC(=O)Nc1cccc2ccccc12	12.2%	20.9%	72.7%	44.1%	100%	55.8%	79.3%	38.8%	48.3%	79.8	55.8%	68.5%	79.6%	52.3%	24.9%	46.5%	75.9%		75.3%
OCCCCCNC1CCCCC1	83.9%	89.7%	102%	103%	86.3%	103%	102%	103%	125%		95.4%	105%	104%	107%	103%	94.7%	111%	103%	104%
Cc1ccccc1NC(=NCCCN1CC1)Nc1ccccc1C	70.8%	69.7%	95.2%	82.6%	123%	88.9%	79.9%	82%	90.4%	97.4	74.5%	104%	93%	87.1%	68.9%	79.8%	94.6%		102%
CN(C)C(=O)Oc1ccccc1	110%	109%	104%	102%	82.4%	101%	103%	108%	120%		105%	118%	112%	93.8%	104%	104%	110%	98.2%	102%
COC(=O)C1OC(Oc2ccc(N(CCCl)CCCl)cc2)C(OC(C)=O)C(OC(C)=O)C1OC(C)=O (stereo not drawn)	37.3%	4.19% (active)	96.6%	84.8%	90.4%	87.7%	96.7%		94.2%	102	77.4%	95.3%	93.2%	75.4%	57.8%	88.6%		92.9%	96%
CCC(C)(C)[C@H](NC(=O)[C@H]1CCCCN1C)C(=O)N(C)[C@H](C[C@@H](OC(C)=O)c1nc(C(=O)N[C@@H](Cc2ccccc2)C[C@H](C)C(=O)O)cs1)C(C)C	15.5%	6.11% (active)	7.76% (active)	14.2%	42.5%	40.4%	38.1%	17.5%	5.97% (active)	13.3	76.7%	-34.7% (active)	-47.2% (active)	26.6%	23.9%	-10% (active)	4.26% (active)		22.2%

From PubChem BioAssay (NCI)
